BAZ2B inh – qHTS Assay for Inhibitors of BAZ2B; AlphaScreen BAZ2B-H3K14Ac peptide displacement; Potency, µM (doses to about 114 µM), without a hit: at the top dose activity change, negative = inhibition, usual class: inhibitors; actives 4.4% (n = 360,000); AID 504333, 2011; note: potency is the fitted concentration of half-maximal effect; % is set by controls: 0 for no effect and ±100 for the full control effect; nearly all actives have a fitted effect of over 60% in size
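Protein-peptide AlphaScreen: BAZ2B 50 nM, b-H3K14Ac 50 nM, 1x PBS pH 7.4 + 0.01% Tween-20. Preincubation 30 min RT; cpd 30 min RT (top 110 uM); beads 20 min RT, light-protected.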
G9a inh-1 – qHTS Assay for Inhibitors of Histone Lysine Methyltransferase G9a. G9a H3K9 monomethylation, AlphaScreen, 2 h. Potency, µM (highest dose often 102 µM), inactives show at the highest dose activity, negative = inhibition, actives largely listed as inhibitors. actives 8.8% (n = 350,000). Histone-lysine N-methyltransferase EHMT2 (Homo sapiens), Q96KQ7. AID 504332, 2011; note: potency is the fitted concentration of half-maximal effect; % is set by controls: 0 for no effect and ±100 for the full control effect; nearly all actives have a fitted effect of over 75% in size
Target sequence (Q96KQ7 913-1193 limits assumed): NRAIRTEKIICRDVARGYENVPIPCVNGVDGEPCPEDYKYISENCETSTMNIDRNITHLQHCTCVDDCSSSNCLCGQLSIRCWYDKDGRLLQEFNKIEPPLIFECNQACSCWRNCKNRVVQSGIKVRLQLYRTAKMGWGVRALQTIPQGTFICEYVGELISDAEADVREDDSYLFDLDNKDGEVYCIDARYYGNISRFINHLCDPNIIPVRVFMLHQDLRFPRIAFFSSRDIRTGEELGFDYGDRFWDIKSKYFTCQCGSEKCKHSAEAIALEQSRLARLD
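AlphaScreen detection with an anti-monomethyl H3K9 antibody quantified product after a 2 h room-temperature reaction containing 500 nM biotinylated H3K9 peptide, 20 µM SAM and 20 nM enzyme, which had been preincubated 15 min with compound.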
JMJD2A Tudor inh – qHTS Assay for Inhibitors of JMJD2A-Tudor Domain | Lysine-specific demethylase 4A (Homo sapiens), O75164 | AlphaScreen JMJD2A-Tudor / H3K4me3 peptide binding | Potency, µM (doses to about 114 µM), inactives show top-dose activity change, negative = inhibition, hits mostly inhibitors | actives 4.4% (n = 390,000); note: potency is the fitted concentration of half-maximal effect; % is set by controls: 0 for no effect and ±100 for the full control effect; nearly all actives have a fitted effect of over 50% in size
HP1b binding inh – HTS for Inhibitors of HP1-beta Chromodomain Interactions with Methylated Histone Tails; Chromobox protein homolog 1 (Homo sapiens), P83916; AlphaScreen HP1-beta / biotin-H3K9me3 peptide binding; Potency, µM (top dose mostly 114 µM), inactives show at the top dose activity change, negative = inhibition, actives largely listed as inhibitors; actives 0.56% (n = 390,000); note: potency is the fitted concentration of half-maximal effect; nearly all actives have a fitted effect of over 70% in size
Target sequence (P83916 whole entry, looked up): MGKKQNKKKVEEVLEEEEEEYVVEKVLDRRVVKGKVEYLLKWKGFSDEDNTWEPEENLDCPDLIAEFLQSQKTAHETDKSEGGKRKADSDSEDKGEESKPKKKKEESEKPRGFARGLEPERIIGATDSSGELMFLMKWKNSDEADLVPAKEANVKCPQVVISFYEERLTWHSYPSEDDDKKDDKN
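Compound inhibition of the preformed complex between 50 nM HP1-beta and 50 nM biotinylated H3K9me3 peptide was read by AlphaScreen. Buffer was PBS pH 7.4 with 0.01% Tween-20. Incubations ran 30 min at room temperature, with 10 ug/mL donor/acceptor beads.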
CtBP-E1A blk – qHTS Assay for Inhibitors of the CtBP/E1A Interaction | AlphaScreen GST-E1A/His-CtBP binding, 1536-well; hits give low values | CtBP / adenovirus E1A interaction (AlphaScreen) | actives 0.49% (n = 340,000) | activity change, % (concentration not given with the values); in the data active = activity change below about -65%; inconclusive = mostly about -30% to -63%; note: % is set by controls: 0 for no effect and ±100 for the full control effect
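GST-E1A and His-tagged CtBP (125 nM each as 5X stock) were preincubated with pin-transferred compound for 2 h at 37 °C in the dark, then glutathione donor and nickel acceptor beads were added for 1 h before AlphaScreen reading.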
Six1-Eya2 blk – qHTS Assay for Inhibitors of the Six1/Eya2 Interaction | actives 0.56% (n = 360,000) | Homeobox protein SIX1 (Homo sapiens) + Protein phosphatase EYA2 (Homo sapiens), … | activity change, % (no concentration beside the values) | AlphaScreen GST-Six1/His-Eya2 binding, biochemical; hits give low values; in the data active = activity change below about -65%; inconclusive = mostly about -30% to -63%; note: % is set by controls: 0 for no effect and ±100 for the full control effect
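Six1/Eya2 binding was read as AlphaScreen signal after compounds were pinned into GST-Six1 plus His-tagged Eya2 (5X stock 250/500 nM) in pH 8.0 Tris/NaCl/TCEP buffer, beads added, then incubated 1 h, 37 C, dark.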
JMJD2E inh – Confirmation qHTS Assay for Inhibitors of Human Jumonji Domain Containing 2E (JMJD2E); Recombinant JMJD2E, FDH-coupled NADH fluorescence (FDH is formaldehyde dehydrogenase); AID 2677, 2010; Potency, µM (series often up to 56.8 µM), for the others: at the top dose activity change, negative = inhibition, most hits filed as inhibitors; actives 93% (n = 140); shares compounds with JMJD2A Tudor inh
FDH counter – Counterscreen for JMJD2E Inhibitors: qHTS Assay for Inhibitors of Formaldehyde Dehydrogenase (FDH); actives 10% (n = 140); FDH enzyme assay, NADH fluorescence kinetic; shares compounds with JMJD2A Tudor inh; Potency, µM (top dose mostly 56.7 µM), without a hit: at the highest dose activity, negative = inhibition, actives largely listed as inhibitors
G9a inh-2 – qHTS Assay for Inhibitors of Histone Lysine Methyltransferase G9a: Hit Confirmation. shares compounds with JMJD2A Tudor inh. Potency, µM, usual class: inhibitors. actives 89% (n = 370). G9a H3K9 monomethylation, AlphaScreen, 2 h; note: potency is the fitted concentration of half-maximal effect; nearly all actives have a fitted effect of over 65% in size
RGS4 inh – qHTS for Inhibitors of Regulator of G Protein Signaling(RGS) 4: Hit Validation. shares compounds with JMJD2A Tudor inh. RGS4 GAP activity, Transcreener GDP fluorescence polarization. actives 80% (n = 25). Potency, µM, actives largely listed as inhibitors. AID 602388, 2012
Target sequence (P49798 whole entry, looked up): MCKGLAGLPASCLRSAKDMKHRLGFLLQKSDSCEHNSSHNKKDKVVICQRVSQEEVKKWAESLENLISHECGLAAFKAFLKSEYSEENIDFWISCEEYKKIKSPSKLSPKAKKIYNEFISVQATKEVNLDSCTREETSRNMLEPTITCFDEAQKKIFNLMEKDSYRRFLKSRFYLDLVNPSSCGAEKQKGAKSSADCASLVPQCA
* = called active by the depositor; u = inconclusive; x = not tested or not shown; [ ] = another dose, or the depositor's remark. The list is not random: actives were taken first. Their share in the collection is about 10%. Unless noted, calls come from the whole dose curve; as a rule, active = well fitted curve in the direction sought with a large enough effect; inconclusive = small, poorly fitted or top-dose-only effect, or another doubt; inactive = no such curve, though single readings can be large; an effect the other way counts as inactive or inconclusive.

SMILES | BAZ2B inh | G9a inh-1 | JMJD2A Tudor inh | HP1b binding inh | CtBP-E1A blk | Six1-Eya2 blk | G9a inh-2 | others
COc1ncc2nc(CCc3ccccc3)c(=O)n(CCC#N)c2n1 | x | -5%[12.7 µM] | x | x | x | x | x
CC1CCCCC1NC(=O)COC(=O)c1ccc2ncsc2c1 (stereo not drawn) | -20% | 4%[12.7 µM] | u | -2% | 0 | 1 | x
CCOc1ccc(NC(=O)c2c(NCc3cccnc3)sc3c2CCCC3)cc1 | -29% | 2.8µM* | 22µM* | -11% | x | x | 1.6*
COc1ccc(CC(=O)Nc2nc(-c3ccc(OC)c(OC)c3)cs2)cc1OC | u | -17% | u | -20% | -11 | -12 | x
O=C(Nc1ccccc1)C1CCCN1S(=O)(=O)c1cccs1 (stereo not drawn) | -8% | u | -9% | 25% | 13 | 2 | x
O=C(C1CCCO1)N1CCN(Cc2c(O)ccc3ccccc23)CC1 (stereo not drawn) | 5% | 1.4µM* | 79µM* | -32% | -1 | 0 | 0.36*
COc1ccc(C2=NN(C(N)=S)C(c3ccccc3)C2)cc1 (stereo not drawn) | u | u | -21% | -6% | -7 | -21 | x
O=C(CSc1ncn[nH]1)c1cccc([N+](=O)[O-])c1 | -9% | 25µM* | 28µM* | 12% | -11 | 6 | x | JMJD2E inh=10µM*;FDH counter=0.89µM*
COc1cc(/C=N/N=C/c2c[nH]c(=O)c(C#N)c2Nc2ccccc2)ccc1O | -18% | 13%[12.7 µM] | -17% | 16% | u | -21 | x
Cc1ccccc1NCc1ccc(O)c2ncccc12 | 50µM* | 1.1µM* | 28µM* | u | -95* | -91* | x | JMJD2E inh=1.4µM*;FDH counter=-13%
COc1cccc(CNC(=O)CCC2CCCN(C(=O)CCC(F)(F)F)C2)c1 (stereo not drawn) | 3% | 3% | -7% | 25% | 2 | -4 | x
Oc1ccc(NCc2ccc(OCc3ccccc3)cc2)cc1 | 40µM* | 7.9µM* | 56µM* | u | u | -21 | 1.3*
COc1ccc(C)cc1NC(=O)C(NCC(O)c1ccccc1)c1ccccc1 (stereo not drawn) | 22µM* | 2.8µM* | 10µM* | u | x | 0 | 14*
CCCCNC(=O)CSc1nc(-c2ccc(OC)cc2)cc(C(F)(F)F)n1 | 3%[57.1 µM] | -20%[59 µM] | -5% | 25% | x | x | x
O=c1ccn([C@@H]2O[C@H](COS(=O)(=O)O)[C@@H](O)[C@H]2O)c(=O)[nH]1 | x | x | -10% | 16% | x | 0 | x
COC(=O)c1sc2nc(N3CCCCC3)c3c(c2c1N)CCCC3 | 8% | 45% | -15% | 49% | 0 | 28 | x
Oc1ccc(NCc2ccccc2OCc2ccccc2F)cc1 | 45µM* | 3.2µM* | 56µM* | u | u | -4 | x | JMJD2E inh=20µM*;FDH counter=u
CCOc1ccc(NC(=O)NCC2CCN(c3ccc(OC)cc3)C2)cc1 (stereo not drawn) | -7% | 1µM* | -34% | -16% | -8 | -3 | 1.1*
CCN1c2ccccc2NC2N=C(OC)C(c3ccccc3)C21 (stereo not drawn) | 45µM* | u | 50µM* | u | -17 | -12 | 11*
Cc1cc(C)c(S(=O)(=O)N2CCCOC2CNC(=O)C(=O)NCCCn2ccnc2)c(C)c1 (stereo not drawn) | u | 5%[59 µM] | 1% | 20% | -14 | 1 | x
Cc1c(C)n(Cc2ccccc2)c2ccc(C(=O)OCCN(C)C)cc12 | 22µM* | u | 56µM* | u | -23 | u | 32*
Oc1ccc(CNc2ccccc2)c2cccnc12 | 32µM* | 1.3µM* | 79µM* | u | -94* | -89* | x | JMJD2E inh=2µM*;FDH counter=-21%
Cc1nnc(NC(=O)CS(=O)(=O)Cc2ccccc2)s1 | -5% | u | -6% | 42% | 0 | -3 | x
COc1ccccc1C1=Nn2c(nnc2-c2ccccc2C)SC1 | x | x | -28% | x | x | x | x
CCc1ccc(NC(=O)NCC2CCN(c3ccc(OC)cc3)C2)cc1 (stereo not drawn) | -36% | u | -34% | 4% | -11 | -15 | 0.89*
SMILES | BAZ2B inh | G9a inh-1 | JMJD2A Tudor inh | HP1b binding inh | CtBP-E1A blk | Six1-Eya2 blk | G9a inh-2 | others
COc1ccc(C(C(O)C(=O)c2c[nH]c3ccccc23)N2CCN(c3ccc(OC)cc3)CC2)cc1 (stereo not drawn) | 61% | u | u | u | -25 | u | 5.6*
c1ccc2c(NC3CC3)nc(-c3ccoc3)nc2c1 | x | 4%[0.501 µM] | x | x | x | x | x | RGS4 inh=u
O=C1CC(c2ccccc2)Cc2[nH]c(=O)c(-c3nc(-c4ccc(F)cc4)cs3)cc21 (stereo not drawn) | 13µM* | 0.63µM* | 22µM* | 31% | x | x | 2.5*
CCCn1cnc2cc(NCc3ccccc3OCC)ccc21 | 40µM* | 1.8µM* | 56µM* | u | x | x | 2.6*
CC(C(=O)NC(=O)NC1CCCCC1)N1CCN(c2ccc(O)cc2)CC1 (stereo not drawn) | u | 1.3µM* | 22µM* | 79µM* | -24 | -5 | 0.56*
Cc1cc2c(s1)c1cnn(Cc3cccc(Cn4ncc5c6sc(C)cc6n(C)c5c4=O)c3F)c(=O)c1n2C | x | x | -21% | x | x | x | x
CC(=O)N1CCN(C(=O)c2ccc(-c3ccccc3Cl)o2)CC1 | 9% | 3%[12.7 µM] | -10% | 21% | x | -1 | x

High-throughput results from PubChem.
